Data from PubChem BioAssay.
The source made the active and inactive calls.

Key:
[1] = small molecules captured by biotinylated probe aFSTL3 – biochemical, small-molecule microarray, fluorescence 635/667, stem cell growth factor project, primary screen (AID 1064); settings: higher = more signal;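 also: measures binding of the biotinylated anti-FSTL3 antibody to printed compounds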
[2] = binders from COS7 lysate, DM2A8 probe, primary screen, torsin A project, cell lysate, small-molecule microarray, fluorescence 635/667 (AID 1065); settings: higher = more signal, COS7 lysate expressing mutant human TOR1A
[3] = small molecules captured by biotinylated probe aFGF2 – biochemical, small-molecule microarray, fluorescence 635/667, stem cell growth factor project, primary screen (AID 1067); settings: higher = more signal;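 also: measures binding of biotinylated aFGF2 protein to printed compounds on slides; z-score merges feature fluorescence and signal-to-noise across triplicate slides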
[4] = small molecules captured by biotinylated probe aFGF10 – biochemical, small-molecule microarray, fluorescence 635/667, stem cell growth factor project, primary screen (AID 1071); settings: higher = more signal;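 also: score merges 667 nm spot intensity and signal to noise from triplicate slides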
[5] = target: Neurogenic locus notch homolog protein 2 (Homo sapiens) (UniProt Q04721); assay: small molecules binding Notch2 protein – biochemical, small-molecule microarray, 635 nm fluorescence, stem cell growth factors, primary screen (AID 1073); settings: higher = more signal
[6] = target: Pro-neuregulin-1, membrane-bound isoform (Homo sapiens) (UniProt Q02297); assay: small molecules binding neuregulin-1 protein – biochemical, small-molecule microarray, fluorescence 635/667, psychiatric disease protein project, primary screen (AID 1075); settings: NRG1 binding, 635 nm fluorescence, higher = more signal;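 also: score combines 667 nm spot fluorescence with signal to noise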
[7] = test system: Neuregulin-1 EGF-like domain; assay: small molecules binding NRG1 EGF domain – biochemical, small-molecule microarray, 635 nm fluorescence, primary screen (AID 1081); settings: higher = more signal;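 also: binding of the protein to compounds printed on small-molecule microarray slides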
[8] = FRG1 expression reporter modulators in myotubes – cell-based, C2C12 myotubes, firefly/Renilla luciferase, luminescence, FRG1 inhibition for FSHD, primary screen (AID 1084); settings: FRG1 promoter luciferase, higher = more signal, called active from +8 up or from −8 down
[9] = small molecules captured by biotinylated probe aFST – biochemical, small-molecule microarray, fluorescence 635/667, stem cell growth factor project, primary screen (AID 1086); settings: higher = more signal;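 also: score merges 667 nm fluorescence with signal-to-noise of each printed compound spot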
[10] = binders of probe aHhip on microarray, primary screen, stem cell growth factor project, biochemical, small-molecule microarray, fluorescence 635/667 (AID 1087); settings: higher = more signal;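 also: score merges spot fluorescence at 667nm with spot signal to noise ratio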

Neurogenic locus notch homolog protein 2 (Homo sapiens), sequence (Q04721 whole entry, looked up, canonical isoform): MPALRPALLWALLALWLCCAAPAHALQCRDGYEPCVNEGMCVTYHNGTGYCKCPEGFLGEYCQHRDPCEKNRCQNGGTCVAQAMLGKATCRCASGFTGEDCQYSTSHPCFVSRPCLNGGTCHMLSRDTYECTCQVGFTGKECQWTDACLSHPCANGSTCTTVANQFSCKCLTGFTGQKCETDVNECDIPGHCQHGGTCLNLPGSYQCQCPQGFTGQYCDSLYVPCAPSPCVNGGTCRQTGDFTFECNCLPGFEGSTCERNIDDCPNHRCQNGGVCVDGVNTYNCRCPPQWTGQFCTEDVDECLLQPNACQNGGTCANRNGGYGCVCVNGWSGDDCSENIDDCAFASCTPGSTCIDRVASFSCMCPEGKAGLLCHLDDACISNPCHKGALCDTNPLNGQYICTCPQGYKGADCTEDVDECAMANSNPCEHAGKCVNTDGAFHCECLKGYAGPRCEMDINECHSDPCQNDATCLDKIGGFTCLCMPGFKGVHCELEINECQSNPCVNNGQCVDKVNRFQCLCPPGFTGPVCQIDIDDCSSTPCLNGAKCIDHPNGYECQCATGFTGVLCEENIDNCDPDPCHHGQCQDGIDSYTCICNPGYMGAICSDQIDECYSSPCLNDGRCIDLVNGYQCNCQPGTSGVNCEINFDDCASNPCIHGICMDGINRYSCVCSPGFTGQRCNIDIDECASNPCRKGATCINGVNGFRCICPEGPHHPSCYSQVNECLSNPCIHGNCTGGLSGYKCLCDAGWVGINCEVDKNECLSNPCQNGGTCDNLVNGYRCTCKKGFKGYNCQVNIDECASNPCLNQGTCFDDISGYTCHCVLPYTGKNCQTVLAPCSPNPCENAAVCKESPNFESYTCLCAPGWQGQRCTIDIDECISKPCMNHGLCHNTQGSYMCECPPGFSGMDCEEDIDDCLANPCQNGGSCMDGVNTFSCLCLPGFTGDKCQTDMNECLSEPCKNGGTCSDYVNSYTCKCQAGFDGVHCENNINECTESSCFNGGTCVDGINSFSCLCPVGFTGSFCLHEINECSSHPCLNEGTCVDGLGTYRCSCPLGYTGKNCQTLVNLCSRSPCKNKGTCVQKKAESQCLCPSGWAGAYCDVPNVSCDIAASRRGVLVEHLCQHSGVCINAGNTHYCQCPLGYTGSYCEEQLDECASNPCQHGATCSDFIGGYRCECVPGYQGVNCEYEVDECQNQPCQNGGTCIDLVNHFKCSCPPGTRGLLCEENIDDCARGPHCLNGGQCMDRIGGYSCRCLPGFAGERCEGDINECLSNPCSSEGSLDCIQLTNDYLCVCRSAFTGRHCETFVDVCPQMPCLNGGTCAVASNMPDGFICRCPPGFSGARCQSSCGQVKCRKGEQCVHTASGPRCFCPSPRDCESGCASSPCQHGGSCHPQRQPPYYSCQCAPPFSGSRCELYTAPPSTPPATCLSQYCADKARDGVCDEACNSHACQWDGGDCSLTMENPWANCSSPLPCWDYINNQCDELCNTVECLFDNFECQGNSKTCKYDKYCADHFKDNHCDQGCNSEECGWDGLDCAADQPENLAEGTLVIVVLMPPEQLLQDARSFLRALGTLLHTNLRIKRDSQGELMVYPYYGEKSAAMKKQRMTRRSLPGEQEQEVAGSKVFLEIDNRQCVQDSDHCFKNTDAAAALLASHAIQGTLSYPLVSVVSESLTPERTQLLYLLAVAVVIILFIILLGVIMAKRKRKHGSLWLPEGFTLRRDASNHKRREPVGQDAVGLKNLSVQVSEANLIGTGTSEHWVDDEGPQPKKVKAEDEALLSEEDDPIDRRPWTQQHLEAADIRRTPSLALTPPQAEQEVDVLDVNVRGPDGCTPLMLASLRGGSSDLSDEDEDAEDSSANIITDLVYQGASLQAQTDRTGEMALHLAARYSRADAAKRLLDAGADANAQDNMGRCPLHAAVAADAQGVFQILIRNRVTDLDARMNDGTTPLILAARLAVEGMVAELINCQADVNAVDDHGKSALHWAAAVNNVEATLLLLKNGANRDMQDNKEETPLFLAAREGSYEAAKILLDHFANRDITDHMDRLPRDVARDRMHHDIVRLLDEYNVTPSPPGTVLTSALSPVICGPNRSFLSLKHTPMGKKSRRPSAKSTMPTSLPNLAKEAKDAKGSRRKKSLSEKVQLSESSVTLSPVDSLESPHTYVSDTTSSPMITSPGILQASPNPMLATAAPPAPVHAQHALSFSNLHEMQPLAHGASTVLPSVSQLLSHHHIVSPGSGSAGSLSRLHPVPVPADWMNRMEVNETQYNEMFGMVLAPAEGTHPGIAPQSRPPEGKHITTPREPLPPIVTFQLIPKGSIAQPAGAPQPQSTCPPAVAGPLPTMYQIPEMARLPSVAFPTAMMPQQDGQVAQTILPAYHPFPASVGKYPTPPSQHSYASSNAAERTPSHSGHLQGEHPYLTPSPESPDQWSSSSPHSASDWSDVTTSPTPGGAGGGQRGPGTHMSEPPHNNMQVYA
Pro-neuregulin-1, membrane-bound isoform (Homo sapiens), sequence (Q02297 whole entry, looked up, the tested form may be a part, canonical isoform): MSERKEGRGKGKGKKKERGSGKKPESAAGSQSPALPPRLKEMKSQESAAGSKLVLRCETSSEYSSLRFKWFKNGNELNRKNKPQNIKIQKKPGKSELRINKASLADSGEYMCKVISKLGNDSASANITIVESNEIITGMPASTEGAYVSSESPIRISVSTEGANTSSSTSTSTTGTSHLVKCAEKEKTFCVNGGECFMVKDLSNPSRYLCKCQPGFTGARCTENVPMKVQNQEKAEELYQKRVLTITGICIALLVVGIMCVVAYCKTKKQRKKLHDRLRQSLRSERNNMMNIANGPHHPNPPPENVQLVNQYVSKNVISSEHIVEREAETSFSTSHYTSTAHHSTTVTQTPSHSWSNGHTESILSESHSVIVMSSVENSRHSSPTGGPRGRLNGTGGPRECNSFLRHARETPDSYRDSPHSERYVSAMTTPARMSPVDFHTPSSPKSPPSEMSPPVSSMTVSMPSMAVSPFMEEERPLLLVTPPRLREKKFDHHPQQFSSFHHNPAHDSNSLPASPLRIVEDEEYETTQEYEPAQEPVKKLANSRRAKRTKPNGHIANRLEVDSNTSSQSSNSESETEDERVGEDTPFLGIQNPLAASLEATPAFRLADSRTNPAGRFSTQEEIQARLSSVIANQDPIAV

Row | Structure (SMILES) | composite z-score [1] | composite z-score [2] | composite z-score [3] | composite z-score [4] | composite z-score [5] | composite z-score [6] | composite z-score [7] | z-score [8] | composite z-score [9] | composite z-score [10]
1 | COc1ccc(O[C@H]2C=C[C@@H](c3ccccc3)O[C@@H]2COC(=O)CCC(C)=NOC[C@@H](O)COCc2ccco2)cc1 | 0.776 | -1.81 | -0.411 | -1.98 | -2.67 | -1.28 | -0.649 | 0.838 (inactive) | -2.3 | -0.115
2 | CCN1C(=O)[C@H]2[C@H]3[C@H](O)[C@H](O)CC(=NO[C@@H]4O[C@H](COC(C)=O)[C@@H](OC(C)=O)[C@H](OC(C)=O)[C@H]4OC(C)=O)[C@@H]3CC[C@H]2C1=O | -0.665 | 0.588 | -0.0319 | 0.794 | 0.948 | 0.357 | 1 | 0.186 (inactive) | 0.054 | -0.0994
3 | O=C1C=C[C@@H](O)[C@@H]2[C@@H]3C(=O)N(C4CCCCC4)C(=O)[C@@H]3CC[C@@H]12 | 0.585 | 0.0002 | -0.189 | 0.442 | 0.545 | 0.305 | 0.968 | -0.325 (inactive) | 0.265 | 0.0373
4 | CC1(C)O[C@H]2OC([C@H](O)CON3C(=O)c4ccccc4C3=O)[C@H](O)[C@H]2O1 (stereo not given in full) | -0.437 | -0.0068 | -0.175 | 0.0685 | 0.335 | 0.166 | 0.0939 | 0.516 (inactive) | 0.169 | -0.374
5 | COC(=O)[C@H](C)NC(=O)CCC1CC(OC(=O)NCCc2ccc(F)cc2)CC2(CCCC(COC(=O)NCCOc3ccccc3)O2)O1 (stereo not given in full) | -0.443 | 0.269 | -0.0392 | 0.532 | 1.34 | 0.672 | 0.933 | 0.907 (inactive) | 0.238 | -0.173
6 | COc1ccc(OC[C@H]2CN3[C@@H](CC[C@@H](C)[C@@H]3c3ccc(Br)cc3)C(=O)O2)cc1 | -0.358 | 0.722 | -0.181 | 0.243 | -0.142 | 0.165 | -0.228 | -0.539 (inactive) | -0.115 | -0.109
7 | CC(=O)OC[C@H]1O[C@H](CC=NO[C@@H](C)c2cc(-c3c(C)cc(C)cc3C)no2)C=C[C@@H]1OC(C)=O | -0.357 | -0.264 | -0.1 | 0.149 | 0.0166 | -0.291 | -0.736 | 1.03 (inactive) | -0.122 | -0.0994
8 | COC(=O)CC=C[C@@H](C)[C@@H](C=NOC[C@@H](O)COCc1ccco1)NS(=O)(=O)c1ccc(C)cc1 | -0.568 | 0.9 | -0.162 | -0.28 | -0.572 | -0.767 | -0.929 | 0.184 (inactive) | -0.0225 | -0.0237
9 | CCOC(=O)[C@H](CC(C)C)NC(=O)CCC1CC(OC(=O)NCc2ccc3c(c2)OCO3)CC2(CCCC(COC(=O)NCCc3ccc(Cl)cc3)O2)O1 (stereo not given in full) | -0.549 | -0.08 | -0.129 | 0.744 | 0.331 | 1.1 | 0.993 | 0.924 (inactive) | -0.0845 | -0.0237
10 | CC(=O)OC[C@H]1O[C@H](C#CCC2CCCCC2)C=C[C@@H]1OC(C)=O | -0.785 | 0.547 | -0.0739 | 0.494 | 0.207 | 0.833 | 0.828 | 1.23 (inactive) | -0.0607 | -0.0618
11 | CO[C@H]1COC(=O)CC=C[C@H](C)[C@H](OC)COC(=O)[C@@H](C)NC(=O)CC=C[C@@H]1C | -0.57 | 2.19 | -0.246 | -0.225 | -0.755 | -0.468 | 0.659 | 0.484 (inactive) | -0.39 | 0.172
12 | O=C1C=C[C@@H](O)[C@@H]2[C@@H]3C(=O)N(Cc4ccccc4)C(=O)[C@@H]3CC[C@@H]12 | -0.496 | -0.0062 | -0.171 | 0.373 | 0.632 | 0.159 | 0.543 | -0.895 (inactive) | 0.0563 | 0.226
13 | COC(=O)[C@@H]1CC[C@H](C)[C@@H](c2ccc(C)cc2)N1C(=O)c1ccc(C=NOC[C@H]2O[C@H](c3ccccc3)C=C[C@@H]2Oc2ccc(OC)cc2)cc1 | -0.462 | -0.24 | -0.154 | 0.217 | -0.0637 | 0.0379 | -0.631 | 0.434 (inactive) | 0.044 | -0.191
14 | CCN1C(=O)[C@H]2[C@H]3[C@H](O)[C@H](O)CC(=NO[C@H](C)c4cn([C@@H]5COC[C@H]5O)nn4)[C@@H]3CC[C@H]2C1=O | -0.258 | 0.307 | -0.0853 | 0.307 | 0.0679 | -0.455 | -0.14 | 0.225 (inactive) | 0.0423 | -0.238
15 | CC(C)C(=O)N[C@H]1CCCN1C(=O)C=Cc1ccccc1 | -0.174 | 0.253 | -0.0212 | 0.803 | 0.74 | -0.219 | 0.72 | -0.302 (inactive) | 0.214 | -0.0319
16 | COC(=O)CC=C1c2ccccc2[C@H](OC)[C@H]1C | -0.033 | -0.113 | -0.0044 | 0.234 | -0.0929 | -0.395 | -0.293 | 0.009 (inactive) | 0.137 | -0.0296
17 | CC(C)CON=C1C[C@@H](O)[C@@H](O)[C@@H]2[C@@H]3C(=O)N([C@@H](C)c4ccccc4)C(=O)[C@@H]3CC[C@@H]12 | 0.083 | 0.114 | -0.145 | 0.107 | 0.309 | -0.104 | -0.546 | 0.431 (inactive) | 0.624 | 0.0373
18 | C[C@@H](c1ccccc1)N1C(=O)[C@H]2[C@H]3[C@H](O)[C@H](O)CC(=NNC(=O)OCc4ccccc4)[C@@H]3CC[C@H]2C1=O | -0.909 | 2.62 | -0.203 | -0.261 | -0.155 | -0.536 | 1.22 | -0.491 (inactive) | 0.0473 | 0.161
19 | CC(=O)OC[C@H]1O[C@H](C#CCCc2ccccc2)C=C[C@@H]1OC(C)=O | -0.692 | 0.271 | -0.0732 | 0.335 | 0.445 | 1.22 | 0.543 | 0.0903 (inactive) | 0.302 | 0.0053
20 | COC(=O)[C@@H]1CC[C@H](C)[C@@H](c2ccc(Br)cc2)N1C(=O)C(F)(F)F | -0.23 | -0.214 | -0.108 | -0.148 | -0.232 | -0.493 | -0.677 | -0.589 (inactive) | -0.249 | -0.412
21 | CCOC(=O)[C@H](Cc1ccccc1)NC(=O)CCC1CC(OC(=O)NCCc2ccc(F)cc2)CC2(CCCC(COC(=O)NCCC(C)C)O2)O1 (stereo not given in full) | -0.397 | 0.813 | -0.0296 | -0.409 | 1.28 | 0.539 | 1.02 | -0.214 (inactive) | 0.296 | -0.201
22 | CC(=O)OC[C@H]1O[C@H](CC=NOC(C)CN2CCCCc3nc(C)c(C)cc32)C=C[C@@H]1OC(C)=O (stereo not given in full) | -0.349 | 2.35 | -0.071 | 0.325 | 0.965 | 0.0843 | 0.978 | 0.851 (inactive) | 0.0013 | 0.158
23 | CC(CCN1CCCCc2nc(C)c(C)cc21)=NO[C@@H](C)c1cc(-c2c(C)cc(C)cc2C)no1 | -0.0105 | -0.454 | -0.232 | -0.33 | -1.93 | 0.0782 | -0.246 | -1.49 (inactive) | -0.689 | -0.134
24 | CC(C)[C@@H](OCc1ccccc1)[C@H](C)C=NO[C@H](C)c1cn([C@@H]2COC[C@H]2O)nn1 | -0.478 | 0.402 | -0.0262 | 0.281 | 0.794 | -0.0746 | 1.07 | 0.476 (inactive) | -0.0844 | 0.165
